These results are taken from PubChem BioAssay (Tox21).

The structures appear in SMILES notation. Inconclusive results are not listed. Entries that show only a call come without a potency. The source made the active and inactive calls. The call rests on the fitted dose curve; in most records, active means well fitted cell-killing curve with a large enough effect in the repeat runs; inconclusive means weak or mixed curves, or effect the other way; inactive means flat fitted curve, though single readings scatter.
Potency means the concentration at half of the fitted maximal effect.

This assay in a line: qHTS assay to identify small molecule agonists of the androgen receptor (AR) signaling pathway in the presence of an antagonist - cell viability counter screen (AID 1259379). Further: nearly all actives have a fitted effect of over 25% in size. The settings on record: MDA-kb2 viability, CellTiter-Fluor, 16 h; series mostly up to 92.4 µM. From the text:
National Center for Advancing Translational Sciences [NCATS]
NIH Chemical Genomics Center [NCGC]
U.S. Environmental Protection Agency [EPA]
National Institutes of Environmental Health Sciences [NIEHS]
National Toxicology Program [NTP]
U.S. Food and Drug Administration [FDA]
Androgen receptor (AR) is an important member of nuclear receptor family. Its signaling plays a critical role in AR-dependent prostate cancer and other androgen related diseases. Considerable attention has been given in the past decades to develop methods to study and screen for the environmental chemicals that have the potential to interfere with metabolic homeostasis, reproduction, developmental and behavioral functions. Therefore AR binding assay for screening against androgen agonists and antagonists can be used to identify potential endocrine disruptors.
MDA-kb2 cells (from ATCC, deposited by Wilson et al.) are human breast carcinoma cells that were stably transfected with a luciferase reporter gene under control of the MMTV promoter that contains response elements for both androgen receptor (AR) and glucocorticoid receptor (GR). This particular screening for measuring luciferase reporter gene activity using MDA-kb2 cells against Tox21 10K library compounds is a confirmation study on agonist mode screening in the presence of AR-antagonist compound (Nilutamide) at 3.0uM final concentration. The cytotoxicity of the compounds was tested in parallel by measuring the cell viability using CellTiter-Fluor assay system (Promega, Madison, WI) in the same wells.
Tox21 Assay Protocol Summary:
MDA-kb2 cells (cells cultured without CO2) were dispensed at 3,000 cells/well in 4uL of culture medium into white wall/solid-bottom 1536-well plates (Corning Life Sciences, Corning, NY) using a Multidrop Combi (Thermo Fisher Scientific Inc., Waltham, MA) dispenser. The assay plates were incubated at 37C and 0% CO2 for 5hr. One uL of 3.0uM (final concentration) Nilutamide or assay buffer was added using two separate tips of Flying Reagent Dispenser (FRD, Aurora Discovery, San Diego, CA). Then 23nL of compounds dissolved in DMSO at 15 concentrations and positive controls were transferred to the assay plates using a Pintool station (Wako, San Diego, CA). The assay plates were incubated at 37C and 0% CO2 for 16 hr. After 15hr incubation at 37C, 1uL/well CellTiter-Fluor reagent (Promega Corporation) was added to each well of the assay plates using FRD. After 1hr incubation at 37C and 0% CO2, the fluorescence signal was measured using a ViewLux plate reader (PerkinElmer, Shelton, CT).
(In general: qHTS replaces the single test concentration by a dilution series.)
Turning to `CC[C@H](C)[C@H]1O[C@]2(C=C[C@@H]1C)C[C@@H]1C[C@@H](C/C=C(\C)[C@@H](O[C@H]3C[C@H](OC)[C@@H](O[C@H]4C[C@H](OC)[C@@H](O)[C@H](C)O4)[C@H](C)O3)[C@@H](C)/C=C/C=C3\CO[C@@H]4[C@H](O)C(C)=C[C@@H](C(=O)O1)[C@]34O)O2`, the Potency is 36.1 µM (active).
Take `CC(=O)OC1(c2ccccc2)CCN(CCc2ccccc2)CC1`: the Potency is 70.3 µM (active).
As for `Cl/C=C\CCl`, the Potency result was “inactive”.
On the same count and under the same terms, under `O=[N+]([O-])c1ccc(Oc2ccc(C(F)(F)F)cc2[N+](=O)[O-])cc1` stands “inactive”; under `Oc1ccc(I)cc1`, “inactive”; under `CC(C)C1CCC(Cc2ccc(Cl)cc2)C1(O)Cn1cncn1` (stereo not given), 67.9 µM (active).
For `S=C(SSC(=S)N1CCCCC1)N1CCCCC1`, the Potency entry is “inactive”.
Same read-out and setting: under `O=[N+]([O-])c1ccc2ccc3cccc4ccc1c2c34` stands 48.5 µM (active).
On the same count and under the same terms, under `CCCN(CC)CC1COC2(CCC(C(C)(C)C)CC2)O1` (stereo not given) stands “inactive”; under `CN(C)C1CSSSC1`, “inactive”.
Still for that read-out and setting: under `CCCCOCN(C(=O)CCl)c1c(CC)cccc1CC` stands “inactive”.
Regarding `CC(C)(C)c1ccc(CSc2cnn(C(C)(C)C)c(=O)c2Cl)cc1`, the Potency is 0.0433 µM (active).
Same read-out and setting: under `CCN(CC)c1c([N+](=O)[O-])cc(C(F)(F)F)c(N)c1[N+](=O)[O-]` stands “inactive”.
Same read-out and setting: under `CC(C)OC(=S)S` stands “inactive”.
Still for that read-out and setting: under `COc1cc(C=O)cc2c1[C@H](COC(N)=O)[C@]1(OC(C)=O)ON2C[C@H]2[C@@H]1N2C(C)=O` stands 27.3 µM (active); under `C=CCC1=C(C)C(OC(=O)C2C(C=C(C)C)C2(C)C)CC1=O` (stereo not given), 61.1 µM (active); under `Clc1ccc(-c2ccccc2)cc1`, “inactive”.
In the case of `N#CCCSCCC#N`, the Potency result is “inactive”.
As for `CC(=O)c1cc(C(C)(C)C)cc2c1CCC2(C)C`, the Potency entry is “inactive”.
As for `C[C@@H]1O[C@@H](O[C@H]2C[C@@H](O)[C@]3(CO)[C@H]4[C@H](O)C[C@]5(C)[C@@H](C6=CC(=O)OC6)CC[C@]5(O)[C@@H]4CC[C@]3(O)C2)[C@H](O)[C@H](O)[C@H]1O`, the Potency result is “inactive”.
In the case of `ClC1=C(Cl)[C@]2(Cl)[C@@H]3[C@@H](Cl)[C@H](Cl)C[C@@H]3[C@@]1(Cl)C2(Cl)Cl`, the Potency entry was “inactive”.
Regarding `Brc1c(Br)c(Br)c(Oc2c(Br)c(Br)c(Br)c(Br)c2Br)c(Br)c1Br`, the activity change, negative = cytotoxicity was 4.12% [at 19 µM] (inactive).
For the compound `CCCCCCCCCCCCCCCC[n+]1ccccc1`, the Potency is 25.5 µM (active) [middle of 4 runs].
On the same count and under the same terms, under `ClCc1ccccc1CCl` stands 61.1 µM (active); under `CC(=O)[O-].CC(=O)[O-].O.O.[Cd+2]`, “inactive”; under `Cc1ccc(CCl)cc1`, “inactive”.
Consider `CC(=O)[O-].CC(=O)[O-].[Hg+2]`, for which the Potency was 10.9 µM (active).
As for `N#Cc1c(-c2ccc(Cl)cc2)[nH]c(C(F)(F)F)c1Br`, the Potency is 0.969 µM (active).
The same measure, in the same setting: under `N#Cc1ccccc1Cl` stands “inactive”.
For the compound `CCSC(C)CC1CC(=O)C(/C(CC)=N/OC/C=C/Cl)=C(O)C1` (stereo not given), the Potency result is “inactive”.
Same read-out and setting: under `Oc1ccccc1Br` stands “inactive”.
Still for that read-out and setting: under `CN(C)S(=O)(=O)N(SC(F)(Cl)Cl)c1ccccc1` stands 30.6 µM (active); under `CCCCCCCCCC[N+](C)(C)CCCCCCCCCC`, 54.5 µM (active); under `CN(CCCC(=O)c1cccnc1)N=O`, “inactive”.
The same measure, in the same setting: under `C[C@@H](Oc1ccc(Cl)cc1Cl)C(=O)O` stands “inactive”.
In the case of `NC(=O)CCl`, the Potency entry is “inactive”.
Still for that read-out and setting: under `CC(C)N1C(=O)N(c2ccccc2)CSC1=NC(C)(C)C` stands “inactive”.
Same read-out and setting: under `CC(C)(C)OO` stands “inactive”; under `CC(C)C(=O)Cl`, “inactive”; under `CN(C)CCc1c[nH]c2ccc(O)cc12`, “inactive”.
